Results reported in PubChem BioAssay (NCATS).
Results filed as inconclusive are left out. The source made the active and inactive calls. Calls follow the shape of the dose curve; as a rule, active = well fitted cell-killing curve with a large enough effect; inconclusive = small, poorly fitted or top-dose-only effect, or effect the other way; inactive = flat fitted curve, though single readings scatter.

test: Cell Viability - LYMP2-003 (AID 965); conditions: LYMP2-003 lymphoblastoid cell viability; series mostly up to 92.2 µM; activity change, negative = cytotoxicity: at the top concentration;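 also: cells exposed to compounds for 24 h before reading; 0% = DMSO only and full effect = 92 µM tetraoctylammonium bromide; nearly all actives have a fitted effect of over 50% in size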
Description: NIH Chemical Genomics Center [NCGC]
NIH Molecular Libraries Screening Centers Network [MLSCN]
National Institutes of Environmental Health Sciences [NIEHS]
National Toxicology Program [NTP]
We have developed a 1536-well cell-based assay for quantitative high throughput screening (qHTS) against a number of cell lines to determine in vitro cytotoxicity of small molecules. This particular assay uses a human lymphoblastoid cell line (LYMP2-003) purchased from Coriell Institute for Medical Research.
NCGC Assay Protocol Summary:
The CellTiter-Glo luminescent cell viability assay (Promega) is a homogeneous method to measure the number of viable cells in culture. The end point readout of this assay is based on quantitation of intracellular ATP, an indicator of metabolic activity, using the luciferase reaction. Luciferase catalyzes the oxidation of beetle Luciferin to oxyluciferin and light in the presence of ATP. The luminescent signal is proportional to amount of ATP present.
Using the CellTiter-Glo luminescent cell viability assay, the amount of cellular ATP was measured in the lymphoblastoid cell line with complete culture medium following compound treatment for 24 hours. The assay was performed in opaque white Kalypsys 1536-well plates. In the screen, tetraoctylammonium bromide was used as positive control. Library compounds were measured for their ability to cause acute toxicity in the cell line, as reflected by a decrease in intracellular ATP levels, in a concentration-dependent manner. […] AC50 values were determined from concentration-response data modeled with the standard Hill equation.
qHTS protocol for CellTiter Glo lymphoblastoid cellular assay
[Step] [Parameter] [Value] [Description]
1. Reagent; 5 uL; 2500 lymphoblastoid cells/well
2. Time; 5 hr; 37 C incubation
4. Controls; 23 nL; Tetraoctylammonium bromide 6.4pM to 92 uM
5. Time; 24 hr; 37 C incubation
6. Reagent; 5 uL; CellTiter Glo reagent
7. Time; 30 min; Room Temperature
8. Detection; Luminescence; Viewlux plate reader
Keywords: cell viability, cytotoxicity, lymphoblastoid cell line, luminescence, NTPHTS, NTPHTS_NCGC, NIEHS, DSSTox, MLSMR, MLSCN, NIH Roadmap, qHTS, NCGC

Row | Compound | activity change, negative = cytotoxicity
1 | Cc1cc(Cl)ccc1O | 10.3% (inactive)
2 | Nc1ccc([N+](=O)[O-])cc1[N+](=O)[O-] | 8.89% (inactive)
3 | CCCCOCC1CO1 (stereo not given) | 16.8% (inactive)
4 | CCOC(=O)CC(SP(=O)(OC)OC)C(=O)OCC (stereo not given) | 11.2% (inactive)
5 | O=C(O)c1cc(Cl)ccc1Cl | 14.9% (inactive)
6 | C=CCBr | 20.5% (inactive)
7 | O=C(Cl)OCc1ccccc1 | 10.9% (inactive)
8 | CN=C=O | 9.99% (inactive)
9 | CNC(=O)O/N=C/C(C)(C)S(C)=O (stereo not given) | -8.2% (inactive)
10 | CCCCOC(=O)c1ccccc1N | 26% (inactive)
11 | O=[N+]([O-])c1ccc(Cl)c(Cl)c1Cl | 3.7% (inactive)
12 | N#CCCC#N | 22.1% (inactive)
13 | CC(C)(C)C(O)(CCc1ccc(Cl)cc1)Cn1cncn1 (stereo not given) | -6.07% (inactive)
14 | COP(=S)(OC)SCn1nnc2ccccc2c1=O | -2.22% (inactive)
15 | O=C(O)C(Br)Br | -12.3% (inactive)
16 | CCN(CC)CCO | 18.1% (inactive)
17 | Nc1ccc2ccccc2c1 | 3.45% (inactive)
18 | ClC(Cl)(Cl)C(Cl)(Cl)Cl | 21.9% (inactive)
19 | BrCC(Br)(Br)Br | -15.6% (inactive)
20 | O=[N+]([O-])c1ccc(Cl)cc1 | 6.5% (inactive)

Row | Compound | activity change, negative = cytotoxicity
21 | O=[N+]([O-])c1ccccc1CCl | 1.45% (inactive)
22 | N#CC(Br)Br | -26.3% (inactive)
23 | Cc1ccc(N)c(C)c1 | 9.77% (inactive)
24 | O=[N+]([O-])c1cccc(O)c1 | 26.9% (inactive)
25 | C1CC2OC2CC1C1CO1 (stereo not given) | 13.1% (inactive)
26 | Cc1ccc(N)cc1Cl | 11.1% (inactive)
27 | ClC(Cl)C(Cl)Cl | 11.7% (inactive)
28 | O=[N+]([O-])c1ccccc1-c1ccccc1 | 20.1% (inactive)
29 | CN(C)C(=O)Nc1ccc(Cl)cc1 | 9.03% (inactive)
30 | N#CC(O)c1ccccc1 (stereo not given) | 5.02% (inactive)
31 | CCN(CC)N=O | 3.65% (inactive)
32 | CC(C)C#N | 21.2% (inactive)
33 | ClCC(Cl)Cl | 18.8% (inactive)
34 | OCCBr | -6.52% (inactive)
35 | CN(C)c1ccc(N=Nc2ccccc2)cc1 | 4.94% (inactive)
36 | O=[N+]([O-])c1ccc2c3c(cccc13)CC2 | 8.14% (inactive)
37 | Oc1c(Cl)cccc1Cl | 11% (inactive)
38 | C=CC(=O)OC | 4.84% (inactive)
39 | Cc1ccccc1[N+](=O)[O-] | 2.52% (inactive)
40 | Nc1ccc(-c2ccc(N)cc2)cc1 | 1.15% (inactive)
